Test results published in the supplement of paper PMC6555819.

What was measured:
Assay in all cases: PBM binding z-score (relative to random genomic background probes); higher = stronger binding; sequences stand for … in GC…GCGATTGACAGCGTAGAATGAAGG
[1] = test system: RARb homodimer (NR concentration 270 nM)
Procedure, shortened: (§1)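 Custom Agilent 4×180K protein-binding microarrays carried double-stranded probes. Their 34-nt variable regions held direct-repeat seeds, single-nucleotide variants, half-site ablations and random human genomic background sequences. Arrays were incubated 1 h with ligand-free nuclear receptor dimers in PBS pH 7.4, 2% milk, 0.02% Triton X-100, 1 mM DTT, 0.2 mg/mL BSA and 0.4 mg/ml salmon testes DNA. Antibodies against each partner (one per run) detected binding, and scanned fluorescence was regression-normalized. Binding z-scores use random background probes as reference.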

[2] = test system: RARg:RXRa (NR concentration 270 nM, RXRa partner concentration 90 nM)
Procedure, shortened: as §1

[3] = test system: RARg homodimer (NR concentration 270 nM)
Procedure, shortened: as §1

[4] = test system: RXRa DBDmut IVT, anti-RXR (DBD mutation: RXRa K156A/R161A, NR concentration 90 nM)
Procedure, shortened: as §1

[5] = test system: RXRa homodimer (NR concentration 180 nM)
Procedure, shortened: as §1

[6] = test system: THRa:RXRa (NR concentration 90 nM, RXRa partner concentration 90 nM)
Procedure, shortened: as §1

[7] = test system: THRa homodimer (NR concentration 90 nM)
Procedure, shortened: as §1

[8] = test system: VDR homodimer (NR concentration 270 nM)
Procedure, shortened: as §1

Row | Sequence | PBM binding z-score [1] | PBM binding z-score [2] | PBM binding z-score [3] | PBM binding z-score [4] | PBM binding z-score [5] | PBM binding z-score [6] | PBM binding z-score [7] | PBM binding z-score [8]
1 | ACTCGGAGGCCAAAGGTCAGAGCTACGCCAGTGA | 4.54 | 6.25 | 4.8 | 0.776 | 6.62 | 3.06 | -0.031 | 0.616
2 | TCGGCTAGGTCAACGATGGTCAGCTAATCTGCTA | 3.12 | 4.15 | 5.22 | 0.991 | 2.56 | 2.96 | 0.739 | 0.189
3 | CCACGGAGGACAGAAGGTCAGAGCTGTCCGCTTT | 3.73 | 3.62 | 3.48 | 0.42 | 2.22 | 2.44 | 0.0793 | 0.236
4 | CCGACTGGGGTAAAGGTTACCATACTCAGTACGA | 1.83 | 2.51 | 1.44 | 0.246 | 3.27 | 2.05 | -0.0216 | 0.207
5 | ATCGAAAGGTCGAGGTCAGTATAGAGAAAGGGAA | 4.73 | 5.69 | 6.16 | 2.01 | 5.46 | 3.84 | 1.93 | 2.73
6 | ATCTCTAGGTAACCCAGTTCAGTGAATGCCGAAC | 0.825 | 0.714 | 0.439 | 0.564 | 0.828 | 1.45 | 0.872 | 1.39
7 | TCATATAGGTAAAAAGGTGAAAGTCCGTAAGTTA | 2.04 | 2.48 | 1.06 | 1.71 | 2.42 | 1.55 | 0.644 | 0.718
8 | ACAGACAGGAGATGAAGGTAACTCAGGCTATCAT | 0.465 | 0.0751 | 0.419 | -0.203 | -0.000835 | 1.03 | 0.773 | 0.239
9 | TCTGCTAGGTCAAGGATGGTCAGCTAATCTGCTA | 3.49 | 3.97 | 4.85 | 0.94 | 2.6 | 2.88 | 0.621 | -0.0676
10 | TCTTGTAGATCAAGCAGCTTAAGAAAGCCTGAGT | -0.672 | -0.336 | -0.59 | 0.402 | -0.293 | -0.48 | -0.676 | -0.394
11 | TCGAGTAGGTTAGGGTCATTCAGAATGGCGTCGA | 3.05 | 3.8 | 2.8 | 2.11 | 4.66 | 3.83 | 2.62 | 3.97
12 | ATACCAAGGTGATCGTGAGGTCGTTGAAACTAAC | 2.04 | 2.53 | 1.34 | 0.72 | 1.98 | 3.84 | 3.02 | 3.25
13 | CGTGCAAGGTCAAAGGTCAGTGAAGAGATGACGG | 5.61 | 8.84 | 8.41 | 4.08 | 10.3 | 4.91 | 2.23 | 3.9
14 | GCTTGTAGATCAAGGTTAAGAAGGACTAAGCTAA | 0.182 | 0.382 | 0.268 | -0.0285 | 0.716 | 1.18 | -0.165 | -0.0273
15 | GCTACTAGGTCAGGTTGGTCAGCTAACGGGTACG | 2.98 | 2.63 | 3.84 | 0.551 | 1.24 | 1.85 | 1.16 | 0.983
16 | CGTCCAAGGTCTGCAGGTCAGTGAAAGCGACGTG | 2.06 | 1.26 | 1.8 | 0.0779 | 0.794 | 1.12 | -0.0329 | -0.462
17 | AGAACGAGGGCAATGAGTTGACAGCACGGGTGGC | 1.2 | 1.33 | 1.73 | 1.54 | 1.02 | 1.19 | -0.211 | 2.89

Row | Sequence | PBM binding z-score [1] | PBM binding z-score [2] | PBM binding z-score [3] | PBM binding z-score [4] | PBM binding z-score [5] | PBM binding z-score [6] | PBM binding z-score [7] | PBM binding z-score [8]
18 | TAGCCTAGGTCATGCGGGCCAGTCTAGTGTCGGC | 2.8 | 3.86 | 4.19 | 0.255 | 2.42 | 2.75 | 0.583 | 0.569
19 | TATACAGCGTCAAAGGCCAGAGTACGAATGTCGA | 0.415 | 0.284 | 0.525 | -1.06 | 0.258 | -0.433 | -1.11 | -0.0431
20 | TCATATAGGTAAACGTGAAAGTCGAACGATATGA | -0.329 | 0.415 | 0.326 | 0.8 | 0.894 | -0.0868 | -0.279 | -0.33
21 | CCTAGTTGGTCGAGGTCACACACGCTATAGGTAC | 3.98 | 4.6 | 4.42 | 2.64 | 5.16 | 4.16 | 4.15 | 4.51
22 | GCATATAGGTAATAGAAGGTGAAAGTCCGATTGT | 0.803 | 0.423 | 0.585 | 0.488 | 0.618 | 2.5 | -0.242 | 0.274
23 | CGAACGGGGGCATGAGTTGATAGCAAATGCCGAT | 1.89 | 3.42 | 3.74 | 3.24 | 2.51 | 3.04 | 1.25 | 3.69
24 | CCTTACGGGTCACTCCGGGTTATAGCATCGGAGT | 2.96 | 4.46 | 4.12 | 1.3 | 4.73 | 4.89 | -0.126 | 1.25
25 | CCTAGTGGGCCATTCAGAGGTCATTGATCATATG | 3.74 | 4.53 | 3.07 | 0.957 | 3.76 | 3.08 | 1.34 | 3.53
26 | TCATATAGGTAATACAGGTGTAAGTCGGCATCTA | -0.213 | 0.547 | 0.355 | 1.67 | 1.03 | 0.384 | 0.316 | 0.283
27 | CCGGCTAGGTCATGGTCAGCTAATCTACAGTATG | 3.33 | 4.11 | 4.99 | 1.48 | 3.01 | 2.99 | 1.57 | 0.619
28 | CCAGACAGGTGAGAAGGTAATTCAGCCTCGATTA | 0.446 | 0.488 | 0.401 | -0.0232 | 0.24 | 0.0341 | 0.0221 | -0.0971
29 | GATAAAGGGTCAAGGCCAGAGTACGCGTATTGAT | 4.87 | 6.46 | 6.91 | 2.52 | 6.59 | 3.38 | 0.263 | 2.36
30 | AGAATGAGGGCAATGAGTTGATAGCACGGGTGGC | 1.18 | 1.31 | 1.47 | 2.27 | 0.95 | 1.59 | 0.363 | 3.47
31 | AGAATGAGGTTACGAAAGATCAGGGAAACGCTTG | 0.671 | 2.26 | 1.68 | 1.11 | 2.73 | 2.89 | 0.487 | 0.194
32 | TCTAGTTGGTCACGGAGGTCACACAAGACGGGTA | 4.03 | 4.88 | 4.81 | 1.22 | 4.67 | 3.75 | 2.37 | 3.03
33 | GTACCAAGGTGAATAGGTCCTTGATGAGTAGGCG | 0.586 | 0.974 | 0.683 | -0.522 | 0.785 | 1.23 | 0.287 | -0.46
34 | AGTCAAAGTTCAGGTCGAGGTAACGTAAAGCACG | 3.87 | 4.95 | 4.97 | 3.14 | 3.08 | 4.18 | 2.7 | 2.75
